Pf growth 48h = inhibits P. falciparum growth in the first generation, 48 h; P. falciparum luciferase growth in erythrocytes, 48 h; AID 504832; 5.9% of 310,000 active; Potency, µM (doses to about 28.7 µM), for inactives: at the highest dose activity change, negative = inhibition, most hits filed as inhibitors; note: potency is the fitted concentration of half-maximal effect
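Luciferase-expressing P. falciparum in infected erythrocytes (2% hematocrit, 0.1% parasitemia final) in RPMI 1640/0.5% Albumax were exposed to compound for 48 hours at 37 C, 5% CO2; growth read as luminescence.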
HCMV antiviral = inhibitors of human cytomegalovirus; 4.5% of 410,000 active; activity change, negative = inhibition, % at 57.5 µM; AID 1259415; HFF cells, HCMV-luciferase reporter, 72 h; active compounds read low; in the data active = activity change below about -60%; inconclusive = no clear call, values can overlap the other calls; inactive = above about -39%
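Human foreskin fibroblasts infected with luciferase-reporter HCMV at MOI 1 PFU/cell, compounds at two doses. Luciferase measured 72 h post infection; normalized to buffer-only basal and Salinomycin (10uM) controls.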
Pf growth 96h = P. falciparum growth inhibition at 96 hour, primary screen for plastid delayed-death inhibitors | P. falciparum luciferase reporter growth, 96 h | Potency, µM (titrated, usually from 28.7 µM), without a hit: at the highest dose activity change, negative = inhibition, usual class: inhibitors | 6.9% of 320,000 active | AID 504834; note: potency is the fitted concentration of half-maximal effect
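Compounds incubated with erythrocytes infected by luciferase-expressing P. falciparum (2% hematocrit, 0.05% parasitemia final) for 96 hours, 37 C in 5% CO2. Growth inhibition scored as decreased luciferase luminescence.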
HCV inhibitor = blocks hepatitis C virus; Huh7.5.1 HCVcc-Cre infection, luciferase reporter, 44 h; Potency, µM (titrated, usually from 41.8 µM), without a hit: at the highest dose activity change, negative = inhibition, actives largely listed as inhibitors; 3.4% of 340,000 active; AID 651820; note: potency is the fitted concentration of half-maximal effect
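A cell-based infection assay in which seeded cells (1,000 per well) receive test compound after 4 h, are inoculated with HCVcc-Cre at approximately 0.5 moi, and are incubated 44 h before luminescence detection.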
* marks the source's active call; other numbers are inactive results. Only some compounds are listed: those with a hit (about 13% of all), similar ones and a draw of the others. Unless noted, calls come from the whole dose curve; as a rule, active = well fitted inhibition curve with a large enough effect; inconclusive = small, poorly fitted or top-dose-only effect, or another doubt; inactive = no such curve, though single readings can be large or run the other way. % is set by controls: 0 for no effect and ±100 for the full control effect.

What do the screens show for `O=C(/C=C/c1ccccc1O)c1ccc(Cl)cc1`?
Pf growth 48h: 27.2%; HCMV antiviral: 32.0; Pf growth 96h: 14.7µM*; HCV inhibitor: -3.2%

What do the screens show for `Cc1oc(-c2ccccc2F)nc1CS(=O)(=O)CC(=O)N1CCOCC1`?
Pf growth 48h: 4.6%; HCMV antiviral: -1.1; Pf growth 96h: 9.28µM*; HCV inhibitor: 0.6%

Results for Cc1cc(C)c(C)c(S(=O)(=O)N2CCC(C(=O)N3CCCC3)CC2)c1C ?
Pf growth 48h: 11.7µM*; HCMV antiviral: inconclusive; Pf growth 96h: 11.7µM*; HCV inhibitor: 11.9%

Results for COc1ccc(CN(C(=O)c2snc(C(N)=O)c2N)C(C(=O)NC(C)(C)C)c2ccco2)cc1 (stereo unspecified) ?
Pf growth 48h: inconclusive; HCMV antiviral: -22.0; Pf growth 96h: 9.28µM*; HCV inhibitor: -5.5%

Results for O=C(COc1ccc(Br)cc1)Nc1ccc(S(=O)(=O)Nc2ccccn2)cc1 ?
Pf growth 48h: 11.0%; HCMV antiviral: -70.2*; Pf growth 96h: inconclusive; HCV inhibitor: -9.5%

Results for COc1ccc(-n2c(C)c(C(C)=O)c3cc(OC(C)=O)ccc32)cc1 ?
Pf growth 48h: 104.3%; HCMV antiviral: -79.5*; Pf growth 96h: -25.9%; HCV inhibitor: inconclusive

Results for COC(=O)N1CCN(c2ccc(Cl)c(Cl)c2)CC1 ?
Pf growth 48h: 25.0%; HCMV antiviral: -18.7; HCV inhibitor: 0.4%

Results for CCOc1ccc(NC(=O)Cc2c(O)c3ccccc3[nH]c2=O)cc1 ?
Pf growth 48h: 2.94µM*; HCMV antiviral: -14.5; Pf growth 96h: 91.0%; HCV inhibitor: 24.3%

How did CCOc1ccc(NC(=O)Cn2c(=O)n(Cc3ccc4c(c3)OCO4)c(=O)c3ccc(C(=O)NC4CCCCC4)cc32)cc1 do in these assays?
HCMV antiviral: -0.4

Results for CCOC(=O)c1csc(N/N=C2\CCc3ccccc32)n1 ?
HCMV antiviral: 23.0; Pf growth 96h: 13.1µM*; HCV inhibitor: inconclusive

What do the screens show for `Cc1csc(CN(C)C(=O)CC2C(=O)NCCN2Cc2ccccc2C)n1` (stereo unspecified)?
HCMV antiviral: -7.1

What do the screens show for `CC(=O)c1c(C)[nH]c(C(=O)OCc2ccccc2)c1C`?
Pf growth 48h: 128.1%; HCMV antiviral: 0.0; Pf growth 96h: inconclusive; HCV inhibitor: inconclusive

What do the screens show for `COc1ccc([N+](=O)[O-])cc1NCc1c(F)cccc1F`?
HCMV antiviral: 4.1

Results for COc1cc(/C=N/NC(=O)c2cc(-c3ccccc3)nc3ccccc23)ccc1O ?
Pf growth 48h: -40.2%; HCMV antiviral: -67.2*; Pf growth 96h: 36.3%; HCV inhibitor: -8.6%

What do the screens show for `Cc1ccc(S(=O)(=O)C2(C(=O)Nc3nccs3)CC2)cc1`?
Pf growth 48h: -9.2%; HCMV antiviral: -78.9*; Pf growth 96h: -26.1%; HCV inhibitor: -4.5%

What do the screens show for `CC1(C(=O)Nc2ccc3c(c2)OCCO3)CCC(=O)N1C1CC1` (stereo unspecified)?
HCMV antiviral: -100.2*

What do the screens show for `Cc1ccc2nc(COc3ccccc3NC(=O)c3ccccc3F)cc(=O)n2c1`?
HCMV antiviral: 15.3

How did O=C(Nc1cc(C(F)(F)F)cc(C(F)(F)F)c1)Nc1cnn(-c2ccc([N+](=O)[O-])cc2)c1C(F)(F)F do in these assays?
Pf growth 48h: 1.85µM*; HCMV antiviral: -26.0; Pf growth 96h: inconclusive; HCV inhibitor: inconclusive

How did COc1ccc(NCc2ccccc2-c2nnc(-c3ccccc3)o2)cc1Cl do in these assays?
HCMV antiviral: 8.0

What do the screens show for `O=C(C[n+]1cccc2ccccc21)c1ccccc1`?
Pf growth 48h: inconclusive; HCMV antiviral: 91.1; Pf growth 96h: 13.1µM*; HCV inhibitor: 6.1%

Results for Cc1ccc(C(c2nnnn2C2CCCCC2)N2CCc3ccccc32)cc1 (stereo unspecified) ?
Pf growth 48h: 11.7µM*; HCMV antiviral: -20.9; Pf growth 96h: inconclusive; HCV inhibitor: inconclusive

Results for COc1ccc(-c2c(C)oc3c(CN4CCCC(C)C4)c(O)ccc3c2=O)cc1OC (stereo unspecified) ?
Pf growth 48h: inconclusive; HCMV antiviral: -21.9; Pf growth 96h: inconclusive; HCV inhibitor: -2.1%

Results for CC1CCN(CC2CCN(C(=O)NCc3ccccc3)CC2)CC1 ?
HCMV antiviral: -1.0

What do the screens show for `Fc1ccc(-c2nnc(NC3=NCCCCC3)o2)cc1`?
Pf growth 48h: -87.3%; HCMV antiviral: -82.9*; Pf growth 96h: 20.5%; HCV inhibitor: -14.5%

Results for CCc1cccc(C)c1NC(=O)Cn1cc2c(n1)CCCC2 ?
HCMV antiviral: -17.7
